# Reference: ChEMBL document CHEMBL4513216, “Probing the Open Global Health Chemical Diversity Library for Multistage-Active Starting Points for Next-Generation Antimalarials” (ACS Infect Dis, 2020)
# Out of some 65,000 compounds screened, about 2,100 (3.2%) showed an effect of 50% or more. The median lay at about -52%. The full list was thinned out, with strong results kept by preference.
# Test system: Plasmodium falciparum
# Experiment: Screen against P. falciparum Asexual Blood Stage (ABS), at 5uM
# Assay type: functional, Dd2
# Conditions: tested at 5 uM
row,Structure (SMILES),INHIBITION
1,c1cc(CO[C@@H]2CN(Cc3ccoc3)[C@@H]3CCCO[C@@H]32)ccn1,-102%
2,FC(F)(F)c1nc(C2CCCNC2)no1 (stereo not drawn),-15.6%
3,Cc1nn(C)c(C)c1CCn1cncc1-c1ccc2c(c1)CC(C)N2C (stereo not drawn),82.6%
4,CCCC(=O)NS(=O)(=O)c1ccc(C#N)c(C(F)(F)F)c1,-56%
5,CC(C)CN1CCNC(=O)C12CCN(C(=O)c1ccccn1)CC2,-97.5%
6,Cc1ccc(NC(=O)N2CCC(CO)(Nc3ccccc3)CC2)cc1,-31.275%
7,CN1CCN(c2ccc(CO)cc2F)CC1,-62.7%
8,c1ccc(CN2CCN3C[C@H](Oc4cncnc4)C[C@H]3C2)nc1,-102%
9,CCc1[nH]c2c(CNc3nccc(N)n3)cc(F)cc2c1C,85.6%
10,Cc1cc(-c2ccc(C(C)N3CCCCC3)cc2)cnc1N (stereo not drawn),91%
11,c1cnnc(N2CCCC2CNCc2nc(-c3cccs3)no2)c1 (stereo not drawn),72.2%
12,CC(=O)NC[C@H]1C[C@@H]2CCN1C[C@@H]2c1cc(-c2cccs2)nn1C,-50.5%
13,CC(C)c1nc(CC(=O)N2CCN(C)CC2c2ccccc2)cs1 (stereo not drawn),-16.5%
14,CC[C@H](C)[C@@H](CO)NC(C)Cc1ccc(Cl)cc1 (stereo partly drawn),18.9%
15,COCCN1C[C@@H]2[C@@H](OC)CCN(C(=O)Cc3ccccc3)[C@@H]2C1,-25%
16,O=C(N1CCCC1)N1C[C@@H]2CC[C@H]1CN(Cc1ccncc1)C2,-121%
17,CC(C)NC(=O)N1CCOC2(CNC2)C1,-131%
18,Fc1ccc(COCC2CCN(Cc3ccccn3)CC2)cc1,78.8%
19,c1cnc(NC[C@H]2OC[C@@H]3CCN(Cc4cccnc4)C[C@@H]32)nc1,-37.6%
20,COc1cc(CNCC(O)c2ccccc2F)cc2c1OCO2 (stereo not drawn),78%
21,CNC(=O)[C@@H]1C[C@H]2CN(Cc3c(C)noc3C)C[C@H]2N1C(C)C,-39.8%
22,O=C(CC1CC1)N[C@@H]1CN(Cc2ccccn2)C[C@@H]2CCCO[C@@H]21,-65.3%
23,Cc1cccc(CN2CCC(Cc3ccccc3F)CC2)n1,94%
24,Cc1ccc(CNCc2cccc3cccnc23)c(OC2CCOC2)c1 (stereo not drawn),85.4%
25,Cc1noc(C)c1CN1CC[C@@H]2O[C@H](COCC(C)C)CC[C@@H]21,-31.3%

row,Structure (SMILES),INHIBITION
1,CNc1ncccc1C(=O)N1CCC2(CCN(C)C2)CC1,-89.3%
2,CC(C)c1nc(CN2CCN(C(=O)Cc3ccccc3Cl)CC2)no1,10.3%
3,Cc1ccc2c(c1)C1(CCNCC1)CC2NC(C)C (stereo not drawn),-31.2%
4,NC(Cc1nc(-c2ccccc2)no1)c1ccccc1 (stereo not drawn),-253%
5,COCCN1CCc2cc(C(=O)NC(C)C)c(NCC(C)C)nc2CC1,78.9%
6,Cc1ccc(F)cc1CC(=O)N(CCN1CCOCC1)Cc1ccco1,-12.9%
7,Cc1cnn(CCNCc2ccccc2OCc2cccnc2)c1,71.5%
8,COc1cccc(CNCc2cccnc2-n2cccn2)c1OC,70.1%
9,CCN1CCC2(CC1)C(=O)Nc1ccc(C(=O)NC)cc12,-38.9%
10,Cc1nc(NCCC23CCCN2CCC3)cc(C2CCNCC2)n1,-50.1%
11,CO[C@H]1CN(C(C)C)C[C@@H]1NC(=O)c1cc(-c2ccccc2O)n[nH]1,90%
12,CCc1cc(CN(C)C(=O)CN2CC(Cc3ccccc3)CC2=O)on1 (stereo not drawn),-126%
13,CCc1ccc(CN2C[C@H](OC)[C@H]3COC[C@H]32)o1,-53%
14,O=C(C1CCCCC1)N1CCC2(CC1)OCCO2,-149%
15,CC(C)N1CCN(C)C2(CCN(C(=O)c3ccnnc3)CC2)C1=O,-37.3%
16,c1cncc(OC[C@@H]2CC[C@H]3[C@H](CCN3Cc3cccs3)O2)c1,-15.5%
17,CN(C)c1nccc(N(C)C2CCN(CC3CCOC3)CC2)n1 (stereo not drawn),-4.08%
18,CN(C)CCn1nc(C2CCN(Cc3ccccc3)C2)c2cccnc21 (stereo not drawn),71.9%
19,CC(C)CN1CCC2(CC(C(=O)NCc3cccnc3)=NO2)C1 (stereo not drawn),-53.1%
20,CN1CCN(C[C@@H]2OC[C@H]3CN(Cc4ccncc4)CC[C@H]32)CC1,-51.3%
21,COc1ccccc1C1(CNCc2cccc(O)c2)CCOCC1,82.8%
22,COCCCN1CCCN(C(C)C(=O)Nc2cccc(I)c2)CC1 (stereo not drawn),90%
23,CN(C)C(=O)CN1CCCC12CCCN(c1ncc(F)cn1)C2 (stereo not drawn),-30.5%
24,N#CC1CCCN(c2nc(-c3ccccc3)nc3c2CCNCC3)C1 (stereo not drawn),79.9%
25,CCc1noc(C(C)N2CCN(C)CC2)n1 (stereo not drawn),-21%

row,Structure (SMILES),INHIBITION
1,CCn1ccnc1CN1CCCN(C(=O)Cc2csc(C)n2)CC1,-15.3%
2,Cc1nn(-c2ccccn2)c2c1C(c1cnn(C)c1)SCC(=O)N2 (stereo not drawn),-90.8%
3,N#CC1(c2ccccc2)CCN(C(=O)C2CCCN(CC(N)=O)C2)CC1 (stereo not drawn),-116%
4,Fc1cnccc1CN1CCC2(CCN2c2ncccn2)C1 (stereo not drawn),-10.7%
5,CN(C)C(=O)[C@@H]1CC[C@@H]2[C@@H](CCN2Cc2ccccn2)O1,-97.6%
6,Cc1ccc(CN2CCC3(CC2)CCN(Cc2ccoc2)CC3)cc1,92.7%
7,CC(Cn1cccn1)NCc1csc(-c2ccsc2)n1 (stereo not drawn),-88.6%
8,Cn1cc(CN2CCC3(CCCN3Cc3cccnc3)CC2)cn1,-18.8%
9,CCN(CC)C(CNC(=O)c1c(C)noc1C(C)C)c1ccsc1 (stereo not drawn),78.7%
10,CC(Cn1cccn1)NCc1nc(-c2ccco2)no1 (stereo not drawn),-82%
11,CC(=O)N1CCC2(CC1)c1ncc(-c3cccnc3)n1CCN2C,-45.5%
12,Cc1nc(CN2C[C@@H]3CN(C(=O)Cc4ccccn4)C[C@@H]3C2)cs1,-41.5%
13,COc1ccc(C(NCc2cccc(O)c2)C2CC2)cc1 (stereo not drawn),83.6%
14,COCC(=O)N1C[C@H]2CNC[C@@]2(C(=O)NCc2c(C)noc2C)C1,-53.3%
15,c1cnc(N2CCO[C@H]3CN(CC4CCOCC4)C[C@H]32)nc1,-125%
16,O=C(N1CCCO1)[C@@]12CCO[C@@H]1CCN(Cc1ccccn1)C2,-110%
17,CN(C)CCN(Cc1ccco1)C(=O)Cc1cn2ccsc2n1,-5.56%
18,CC(C)C1CN(c2cccc(C#N)n2)CCCN1Cc1ccc(F)cc1 (stereo not drawn),91.3%
19,CC(C)N1CCCC1c1nc(N(C)C)ncc1I (stereo not drawn),70.7%
20,Cc1c(CC(=O)N2CCN(C(C)C)CC2)nnn1-c1ccccc1,-40.6%
21,CCNC(=O)CN1CCSC2(CCCCC2)C1,-49.4%
22,Cc1cccc(CN2C(=O)C[C@H]3[C@@H]2CCN3Cc2nccs2)n1,-3.26%
23,Cc1cccc(CN2CCN3C(=O)NC[C@H]3C2)n1,-4.56%
24,O=S1(=O)NCC2(CCN(Cc3ccc(Cl)s3)C2)Oc2ncccc21 (stereo not drawn),-56.7%
25,COc1ncc(-c2cc(NC3CCCC3)nc3[nH]ccc23)c(OC)n1,74%

row,Structure (SMILES),INHIBITION
1,CN1CCC(N(C)c2ccccc2CNCc2ccco2)CC1,85.9%
2,COCCN1C(=O)CC[C@@H]2[C@@H]1CCN2Cc1c(C)noc1C,-35.6%
3,Cc1cccc(C)c1NC(=O)CNC(C)Cc1ccsc1 (stereo not drawn),29.6%
4,c1ccc(CCN2C[C@@H]3OCCN(c4ncccn4)[C@@H]3C2)cc1,-64.6%
5,O=C(NCc1cccnc1)C1=NOC2(CCCN(CCO)C2)C1 (stereo not drawn),-58.4%
6,CNC(=O)c1ccc2c(c1)C1(CCN(CC3CC3)CC1)C(=O)N2,-44.8%
7,Fc1cnc(N2CCO[C@H]3CN(CC4CCC4)C[C@H]32)nc1,-80%
8,Cn1cc(CN2C[C@H](Oc3ncccc3F)[C@H]3OCCC[C@H]32)cn1,-37%
9,CC(C)CN1CC[C@@H]2[C@@H]1CCN2C(=O)N(C)C,-67.2%
10,COc1ccc(C(=O)C2CCCN(Cc3ccccc3O)C2)c(OC)c1 (stereo not drawn),-55.9%
11,O=C(N1CCCO1)[C@]12COC[C@H]1CN(Cc1cccnc1)C2,-58.8%
12,O=C(CC1CC1)N[C@@H]1CN(Cc2ccncc2)C[C@@H]2CCCO[C@@H]21,-86.8%
13,CC(C)c1ccc(CN2C(=O)C3(CCNCC3)Nc3ccccc32)cc1,82%
14,c1ccc(O[C@H]2CO[C@@]3(CCCN(Cc4nccs4)C3)C2)nc1,-90.3%
15,CNC(=O)[C@H]1C[C@@H]2CN(C(=O)c3ccncc3F)C[C@@H]2N1C,-96.9%
16,COc1nc(C)ccc1CNc1cc(N2CCCC2CO)ncn1 (stereo not drawn),-50.3%
17,CC(Cn1cncn1)NCc1n[nH]c2c1CCCCC2 (stereo not drawn),-49.3%
18,Cc1cc(CN2C[C@@H]3COC[C@]3(CNC(=O)c3ccco3)C2)no1,-65.1%
19,Cc1ccc2c(CC(=O)N(C)CCN(C)C)c(C)[nH]c2c1C,-86.5%
20,Cc1cccc2c1ccn2CC(=O)NC[C@@H]1CCCN2CCCC[C@H]12,70.9%
21,COc1ccc(C(=O)C2CCCN(Cc3ccncc3)C2)cc1OC (stereo not drawn),-128%
22,COc1cccc(CNc2cc(C)nc(-c3ccncc3)n2)c1OC,89.3%
23,CN1CC=C(c2noc(CCC(=O)N3CCCC3)n2)CC1,-71.4%
